Our source for the growth values is PubChem BioAssay (NCI).

This is part of a sample that, as a whole, favours compounds with a hit. Of some 83,000 tested, about 20% had one in any assay.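 The endpoint reported here, percent growth, reads 100 for growth as untreated, 0 for no net growth and -100 for all cells dead.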 A number with no mark means an inactive call. The source made the active and inactive calls. Rule for the calls: active = growth percent below 10; inactive = the rest.

The subject of one assay is UACC-62 melanoma. Briefly: NCI-60 one-dose screen, 48 h (100 = growth as untreated, 0 = no growth, -100 = all killed). The settings on record: 10 µM unless noted.
Consider `CCC(=C(c1ccc(OCCN2CCCC2)cc1)c1ccc(OCCN2CCCC2)cc1)c1ccc(Cl)cc1`, for which the growth was -46.9% (active).
For `Oc1c(Cl)cc(Cl)c2ccc(Cn3cc(-c4ccc(C(F)(F)F)cc4)nn3)nc12`, the growth is 73.9%.
For the compound `O=C(NCCCCNC(=O)OCc1ccc2c(Cl)cc(Cl)c(O)c2n1)OCc1ccc2c(Cl)cc(Cl)c(O)c2n1`, the growth was 36.7%.
For the compound `CCN(CC)CCNC(=O)c1cn2ncnc(Oc3ccc(NC(=O)Nc4ccc(Cl)c(C(F)(F)F)c4)c(F)c3)c2c1C`, the growth is -46.2% (active).

A further assay relates to LOX IMVI melanoma. The assay is described as above. The settings on record: 10 µM unless noted.
On to `COc1cc(OC)cc(C2=C3CC[C@@H]4[C@H](CC[C@]5(C)C(=O)CC[C@@H]45)C3=CC3C(O)c4cccnc4N4C(=O)COC234)c1` (stereo partly drawn), for which the growth was 95.9%.
The same measure, in the same setting: for `CC(=O)Cc1nsc(NC(=O)c2cc(-c3cc(Cl)cc(Cl)c3)oc2C)n1` the value was 97%; for `CCOC(=O)c1cn2ncnc(Oc3ccc(NC(=O)NC4CCCCC4)c(Cl)c3)c2c1C`, 54.9%.
On to `Cc1nnc(NC(=O)c2nc(S(=O)(=O)Cc3ccc(F)cc3)ncc2Cl)s1`, for which the growth was 13.6%.
On to `C#CCOc1ccc2ncnc(Nc3ccc(NC(=O)CCl)cc3)c2c1`, for which the growth is -80.1% (active).
Same read-out and setting: for `CCOC(=O)C#Cc1c(C(=O)OCC)nnn1[C@@H]1O[C@H](CO)[C@H]2OC3(CCCCC3)O[C@H]21` the value was 20.1%; for `C/C(=N/O)c1ccc(F)cc1`, 69.5%.
Turning to `CCOC(=O)Cn1c(O)c(N=Nc2ccc(S(N)(=O)=O)cc2)c2cc(Br)ccc21`, the growth was 86%.
Turning to `Cc1nc(N2CCOCC2)sc1S(N)(=O)=O`, the growth was 95.8%.
